Source: PubChem
TrxR1 substrate: qHTS Assay for Substrates of Mammalian Selenoprotein Thioredoxin Reductase 1 (TrxR1): qHTS; 0.01% of 390,000 active; purified TrxR1 substrate turnover, NADPH consumption readout; Potency, µM (top dose mostly 114 µM), for the others: at the top dose activity change, negative = substrate turnover; AID 588456, 2011; Thioredoxin reductase 1, cytoplasmic (Rattus norvegicus), O89049; note: potency is the fitted concentration of half-maximal effect; nearly all actives have a fitted effect of over 50% in size
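Rat TrxR1, dispensed at 90 nM, was prereduced with 400 uM NADPH (final) for 5 min at ~22 deg C, then incubated with compound 15 min before 400 uM selenite. A first-read NADPH fluorescence drop versus no-compound background flagged substrates.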
VP16 counter: VP16 counterscreen qHTS for inhibitors of ROR gamma transcriptional activity; Drosophila S2 Gal4-VP16 UAS-luciferase, luminescence, 20 h; Potency, µM (highest dose often 53.6 µM), inactives show at the highest dose activity, negative = inhibition, most hits filed as inhibitors; 3.5% of 310,000 active;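 note: Gal4-VP16 expression switched on by copper sulfate through the metallothionein promoter; potency is the fitted concentration of half-maximal effect; nearly all actives have a fitted effect of over 50% in size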
FBPA coupling cs: qHTS Assay for Inhibitors of Fructose-1,6-bisphosphate Aldolase from Giardia Lamblia: Coupling assay counterscreen; coupling enzyme system counterscreen, AmpLite Red fluorescence; activity change, negative = inhibition, % at 58.2 µM, hits read low; 0.67% of 290,000 active; AID 2472, 2010; in the data active = activity change below about -30%
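Final compound at 57.5 uM, incubated 10 min at RT with coupling enzyme reagent (glyceraldehyde-3-phosphate), then 20 min with substrate and AmpLite Red detection. Fluorescence read at 525/598 nm; tests interference with the coupling assay, not aldolase inhibition.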
RORg inh: qHTS for inhibitors of ROR gamma transcriptional activity | AID 2551, 2010 | Potency, µM (top dose mostly 53.6 µM), for inactives: at the top dose activity change, negative = inhibition, hits mostly inhibitors | 5.4% of 310,000 active | Drosophila S2 Gal4-RORgamma UAS-luciferase reporter, 20 h | Nuclear receptor ROR-gamma (Mus musculus), P51450; note: potency is the fitted concentration of half-maximal effect; nearly all actives have a fitted effect of over 60% in size
Target sequence (P51450 whole entry, looked up, the tested form may be a part): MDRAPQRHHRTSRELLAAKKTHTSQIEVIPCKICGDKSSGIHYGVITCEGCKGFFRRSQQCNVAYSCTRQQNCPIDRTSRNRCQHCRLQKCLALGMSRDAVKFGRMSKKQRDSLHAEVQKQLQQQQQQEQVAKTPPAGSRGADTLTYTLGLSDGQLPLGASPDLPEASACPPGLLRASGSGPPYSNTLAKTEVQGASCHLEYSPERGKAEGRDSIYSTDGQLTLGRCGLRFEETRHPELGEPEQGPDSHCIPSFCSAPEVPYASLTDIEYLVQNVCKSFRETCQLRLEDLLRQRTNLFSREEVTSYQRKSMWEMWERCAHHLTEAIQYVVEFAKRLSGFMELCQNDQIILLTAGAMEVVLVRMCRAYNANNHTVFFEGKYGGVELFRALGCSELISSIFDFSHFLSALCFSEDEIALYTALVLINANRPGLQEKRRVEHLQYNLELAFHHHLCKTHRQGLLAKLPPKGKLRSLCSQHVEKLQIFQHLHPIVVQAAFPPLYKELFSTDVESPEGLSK
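Luminescence from a UAS-regulated Photinus luciferase reporter in stably transfected Drosophila Schneider cells is measured; decreased signal marks ROR gamma inhibition. Fusion expression is induced by 700 uM copper sulfate for 20 hr.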
TrxR1 inh: qHTS Assay for Inhibitors of Mammalian Selenoprotein Thioredoxin Reductase 1 (TrxR1): qHTS | Thioredoxin reductase 1, cytoplasmic (Rattus norvegicus), O89049 | recombinant rTrxR1, NADPH fluorescence consumption, selenite substrate | Potency, µM (top dose mostly 114 µM), inactives show top-dose activity change, negative = inhibition, actives largely listed as inhibitors | 1% of 390,000 active | AID 588453, 2011; note: potency is the fitted concentration of half-maximal effect; nearly all actives have a fitted effect of over 65% in size
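Rat TrxR1 (90 nM in the dispensed reagent) was pre-reduced with 400 uM NADPH for 5 min at room temperature, then incubated with compound for 15 min. After 400 uM selenite was added, NADPH fluorescence (Ex 340/Em 450 nm) was followed for 8 min.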
GALK inhibitor: qHTS Assay for Inhibitors of Human Galactokinase (GALK). P51570. Purified GALK, Kinase-Glo residual ATP luminescence. Potency, µM (highest dose often 57.5 µM), for the others: top-dose activity change, negative = inhibition, actives largely listed as inhibitors. 0.007% of 270,000 active. AID 1868, 2009; note: potency is the fitted concentration of half-maximal effect
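Quantitative HTS: GALK 5 nM, ATP 35 uM, galactose 100 uM, 1 h room temperature, then luciferase-based ATP detection.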
Numbers without * were called inactive; ? = inconclusive; nt = no result shown; [ ] = dose if it differs, or a comment. In the library only some 5.9% were active in any assay of this set; here they are far more common. Unless noted, calls come from the whole dose curve; as a rule, active = well fitted curve in the direction sought with a large enough effect; inconclusive = small, poorly fitted or top-dose-only effect, or another doubt; inactive = no such curve, though single readings can be large; an effect the other way counts as inactive or inconclusive. % is set by controls: 0 for no effect and ±100 for the full control effect.

SMILES	TrxR1 substrate	VP16 counter	FBPA coupling cs	RORg inh	TrxR1 inh	GALK inhibitor
CCOC(=O)c1c(C)oc2nc(C)nc(NCCCN3CCN(c4cc(Cl)ccc4C)CC3)c12	-6.0%	nt	nt	nt	9.4%	nt
CC(=O)Nc1nc2n(n1)C(c1ccccc1)C=C(c1ccccc1)N2 (stereo not drawn)	83.8%	7.0%	-2.8	-0.2%	39.8µM*	-2.9%
COc1ccc(NC(=O)Cc2ccc(Cl)c(Cl)c2)cn1	-9.1%	-6.5%	-0.3	32.0%	16.3%[57.1 µM]	-4.2%
O=c1c2ccccc2nc2c3ccccc3c(NCCN3CCOCC3)nn12	nt	20µM*	-2.9	12.6µM*	nt	-3.6%
COc1ccc(C(=O)/C=C/c2ccccc2)cc1	nt	-7.0%	-1.0	?	nt	nt
Clc1ccccc1-c1cc(NCc2cccnc2)ncn1	nt	-11.1%	-1.7	15.6%	nt	nt
Cc1ccc(C(=O)N/C(=C\c2ccc(-c3ccccc3[N+](=O)[O-])o2)C(=O)NCCCN2CCOCC2)cc1	-6.8%	?	nt	-13.3%	39.8µM*	-0.3%
CCOC(=O)c1c(C)[nH]c(=S)c(C#N)c1-c1ccc(OC)cc1	4.2%	?	4.2	12.6µM*	-29.2%	-2.2%
COc1ccc(C(=O)OCCc2ccc(O)cc2)cc1	-5.3%	12.6µM*	-0.9	7.08µM*	2.4%[57.1 µM]	nt
CC(C)Oc1cccc(C(=O)NC2=NCCS2)c1	4.8%[57.1 µM]	-7.8%[10 µM]	-2.2	?	8.0%[57.1 µM]	0.2%
O=C(N/N=C/c1cccc([N+](=O)[O-])c1)c1cc(-c2ccccc2)nc2ccccc12	-5.6%	-29.6%	-5.7	-38.3%	9.3%	3.3%
CCOC(=O)c1[nH]c(C)c(C(=O)N(C)Cc2ccccc2)c1C	3.4%	-3.7%	6.1	32.5%	6.3%	-0.8%
CCOc1ccc2nc(NC(=O)CN3CCN(C)CC3)sc2c1	7.7%[57.1 µM]	-1.8%	1.2	-2.1%	16.5%	-4.1%
COC(=O)c1cccc(NC(=O)CCCOc2cccc(C)c2)c1	7.3%[57.1 µM]	0.7%	0.7	8.0%	8.0%	0.0%
Cc1ccc(N2C(=O)C(CC(=O)Nc3ccc(F)cc3)N(Cc3ccc4c(c3)OCO4)C2=O)cc1 (stereo not drawn)	-5.1%	nt	nt	nt	11.2%	nt
Cc1cc(C(=O)N/N=C/c2cccc([N+](=O)[O-])c2O)n[nH]1	-13.8%	?	-1.1	12.6µM*	-7.0%	nt
O=[N+]([O-])c1ccc(Oc2cccc3cccnc23)c(Cl)c1	-13.1%	0.0%	-37.2*	-15.1%	10.4%[57.1 µM]	-3.0%
O=C(CCN1Cc2ccccc2C1)c1ccc2c(c1)OCCO2	-4.0%	15.8µM*	0.1	12.6µM*	0.316µM*	5.4%
COC(=O)c1ccc2nc(-c3cccc(N)c3)cn2c1	-9.2%[57.1 µM]	7.94µM*	-7.0	6.31µM*	20.5%[57.1 µM]	4.6%
Cc1cccc(NC(=O)Cc2ccc(F)cc2)c1	4.7%[57.1 µM]	27.4%	-0.3	17.6%	-1.0%[57.1 µM]	-0.5%
C/C(CC(=O)Nc1ccc(Cl)cc1Cl)=N\NC(=O)c1ccncc1	-0.6%	17.8µM*	3.2	?	-0.4%	4.8%
CCO/C=C1\C(=O)N(c2ccccc2)C(=O)c2ccccc21	42.6%	2.8%	0.2	1.5%	-11.2%	6.0%
COc1ccc(C(C#N)CCC2OCCO2)cc1OC (stereo not drawn)	-26.7%	nt	nt	nt	-9.1%	nt
CCOc1ccccc1NC(=O)c1c(NCc2ccc(C)o2)sc2c1CCCCC2	6.8%[57.1 µM]	nt	nt	nt	?	nt
CCn1nc(C)c(CN2CCCC(CNS(=O)(=O)c3ccc(OC)cc3)C2)c1C (stereo not drawn)	1.8%	-5.0%	nt	1.8%	10.5%	-3.0%
SMILES	TrxR1 substrate	VP16 counter	FBPA coupling cs	RORg inh	TrxR1 inh	GALK inhibitor
Cc1ccc(S(=O)(=O)NCc2ccccn2)c(C)c1	-30.1%	4.1%	0.3	?	-9.9%	-4.7%
CC1Oc2ccccc2N(CC(=O)NCC2CCCO2)C1=O (stereo not drawn)	-1.9%	-0.6%	-2.3	35.9%	11.2%	3.1%
Cc1ccc(C)c(NC(=S)c2ccc3ccccc3n2)c1	0.3%	5.62µM*	-3.3	2µM*	3.0%	0.0%
CC(C)c1cc2c(c(O)c1O)[C@@]13CCCC(C)(C)C1CC2OC3=O (stereo partly drawn)	3.6%	?	-30.3*	14.1µM*	15.8µM*	nt
CCN1CCOC(=O)C1CC(=O)Nc1cc(C)cc(C)c1 (stereo not drawn)	-4.4%	nt	nt	nt	11.2µM*	nt
C[C@@H]1C=C[C@](Cc2ccccc2)(C(=O)NCCc2c[nH]c3ccccc23)N1C(=O)c1ccccc1	-5.1%	-0.4%	-4.3	?	6.2%	nt
Cc1ccn2c(-c3n[nH]c(=S)n3Cc3ccccc3)c(C)nc2c1	-4.6%	0.1%	0.3	-8.2%	?	nt
O=C(O)c1ccc(S(=O)(=O)NC2CCCc3ccccc32)cc1 (stereo not drawn)	8.3%[57.1 µM]	-9.4%	24.6	20.1%	3.9%[57.1 µM]	2.6%
COc1ccc(-n2nc(C(=O)Nc3ccccn3)c3c4ccccc4n(C)c3c2=O)cc1	6.5%	nt	nt	nt	16.4%	nt
CC(=O)Nc1ccc(S(=O)(=O)NC2=C(N3CCN(Cc4ccccc4)CC3)C(=O)c3ccccc3C2=O)cc1	-17.7%	3.4%	-43.9*	?	-19.6%	0.8%
COc1cccc(CN2CCNC(=O)C2CC(=O)NCCCn2ccnc2)c1 (stereo not drawn)	6.3%	-2.0%	-6.7	13.8%	21.7%	4.7%
CC(C)Oc1ccc(/C=N/NC(N)=S)cc1	-9.5%	2.82µM*	-1.2	5.01µM*	-21.7%	-3.2%
O=C(O)Cn1nc(-c2ccc(Cl)cc2)ccc1=O	7.1%	0.5%	0.9	20.7%	12.6%	-1.1%
COc1c(-c2coc3cc4c(cc3c2=O)CC(O)C(C)(C)O4)ccc2c1C=CC(C)(C)O2 (stereo not drawn)	nt	-4.2%	0.6	1.12µM*	nt	nt
COc1ccc(-c2nc(C)ncc2N=Nc2ccccc2)cc1	3.5%[57.1 µM]	10.1%	0.4	13.3%	13.6%[57.1 µM]	-0.1%
CC(C)c1ccc(/C=C2\SC(=O)N(CC(=O)NC3C=CS(=O)(=O)C3)C2=O)cc1 (stereo not drawn)	-3.5%	4.47µM*	0.0	?	11.1%	-0.2%
Cc1nn(Cc2ccccc2Cl)c2sc(C(=O)Nc3nccs3)cc12	52.6%	?	0.0	10µM*	6.2%[57.1 µM]	-1.7%
